Experimental data: the supplement of paper PMC11150407
The campaign covered roughly 2,100 compounds. About 180 (8.6%) showed an effect of 50% or more. Shown is part of a subset that was picked to be rich in strong results.

These compounds were tested on MOLM1 and UCSD/AML1 (averaged) (assay: cell viability relative to DMSO control (POC); higher = less growth inhibition). Conditions: 1 µM; 72 h.
Protocol: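 Primary viability screen in the 3q26 EVI1-high AML cell lines MOLM1 and UCSD/AML1 (1.5e3 cells/well, 384-well), compounds at 1 uM for 72 h. ATP CellTiter-Glo read-out given as percent of viable cells over DMSO control (POC), averaged over duplicates. DMSO was the negative control and 5 uM etoposide the positive control. This mapping covers the MicroSource Spectrum and Selleck anticancer libraries (drug names).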

Row | SMILES | cell viability
1 | CC(=O)[O][Hg][c]1ccccc1 | 1.17%
2 | CCCC(C)C1(CC)C(=O)NC(=S)NC1=O (stereo not drawn) | 96.6%
3 | O=C(NC(=O)c1c(F)cccc1F)Nc1cc(Cl)c(OC(F)(F)C(F)C(F)(F)F)cc1Cl (stereo not drawn) | 93.9%
4 | Cc1c(O)c(O)cc2c1CC=C1[C@@]2(C)CC[C@@]2(C)[C@@H]3C[C@](C)(C(=O)O)CC[C@]3(C)CC[C@]12C | 11.5%
5 | CC(=O)O[C@H]1CC[C@@]2(C)[C@H](CC[C@@H]3[C@@H]2CC[C@]2(C)[C@@H](C4=CC(=O)OC4)[C@@H](OC(C)=O)C[C@]32O)C1 | 2.29%
6 | C=C(C)c1cc2cc(C(C)=O)c(O)cc2o1 | 104%
7 | CN[C@@H]1[C@@H](O)[C@@H](O[C@@H]2[C@@H](O)[C@H](O[C@H]3O[C@H]([C@@H](C)O)[C@@H](O)[C@H](O)[C@H]3N)[C@@H](N)C[C@H]2N)OC[C@]1(C)O | 92%
8 | C[C@]12CC[C@H]3[C@@H](CC[C@]4(O)C[C@@H](O)CC[C@]34C=O)[C@@]1(O)CC[C@@H]2C1=CC(=O)OC1 | 3.15%
9 | CC(C)=CCC[C@]1(C)C=Cc2c(O)c3c(c(CC=C(C)C)c2O1)O[C@]12C(=C[C@@H]4C[C@H]1C(C)(C)O[C@@]2(C/C=C(/C)C(N)=O)C4=O)C3=O | 13.2%
10 | CCSCC[C@H](N)C(=O)O | 99.2%
11 | CC(C)(N)Cc1ccccc1 | 110%
12 | C=C[C@H]1CN2CC[C@H]1C[C@H]2[C@H](O)c1ccnc2ccccc12 | 105%
13 | COc1cc2c(cc1OC)[C@@H]1C(=O)c3ccc4oc(C(C)C)cc4c3O[C@@H]1CO2 | 81.7%
14 | CN[C@@H](C)[C@@H](O)c1ccccc1 | 105%
15 | O=c1c2ccccc2[se]n1-c1ccccc1 | 97.5%
16 | CC(C)C[C@H](CN)CC(=O)O | 67.7%
17 | CC(C)c1cc2c(c(O)c1O)[C@@]1(C(=O)O)CCCC(C)(C)[C@@H]1CC2 | 107%
18 | CNC(C)C(O)c1ccccc1 (stereo not drawn) | 96.1%
19 | CN(C)C(=S)SSC(=S)N(C)C | 1.29%
20 | C[C@@H](CO)NC(=O)[C@@H]1C=C2c3cccc4[nH]cc(c34)C[C@H]2N(C)C1 | 102%
21 | C[C@]12CC[C@H]3[C@@H](CCC4=CC(=O)CC[C@@]43C)[C@@H]1CC[C@@H]2O | 103%
22 | OC[C@@H]1CCCN2CCCC[C@H]12 | 83%
23 | O=C(NC(=O)c1ccccc1Cl)Nc1ccc(OC(F)(F)F)cc1 | 113%
24 | CN1C[C@H](C(=O)N[C@]2(C)O[C@@]3(O)[C@@H]4CCCN4C(=O)[C@H](Cc4ccccc4)N3C2=O)C[C@@H]2c3cccc4[nH]cc(c34)C[C@H]21 | 112%
25 | C=C[C@H]1CN2CC[C@H]1C[C@H]2[C@H](OC(=O)OCC)c1ccnc2ccc(OC)cc12 | 98.5%

Row | SMILES | cell viability
26 | COC[C@]12CN(C=O)[C@@H]3[C@@H]4[C@H](OC)[C@H]1[C@@]3([C@@H](OC)C[C@H]2O)[C@@H]1C[C@@]2(O)[C@H](OC(=O)c3ccccc3)[C@@H]1[C@]4(OC(C)=O)[C@@H](O)[C@@H]2OC | 111%
27 | CNc1ccc(C(=O)CC(O)CCC(C)C2OC(=O)CC(O)CC(=O)CC(O)CC(O)CC(O)CC(O)CC3(O)CC(O)C(C(=O)OC)C(CC(O[C@@H]4O[C@H](C)[C@@H](O)[C@H](N)[C@@H]4O)/C=C/C=C/C=C/C=C/C=C/C=C/C=C/C2C)O3)cc1.COC(=O)C1C(O)CC2(O)CC(O)CC(O)CC(O)CC(O)CC(=O)CC(O)CC(=O)OC(C(C)CCC(O)CC(=O)c3ccc(N)cc3)C(C)/C=C/C=C/C=C/C=C/C=C/C=C/C=C/C(O[C@@H]3O[C@H](C)[C@@H](O)[C@H](N)[C@@H]3O)CC1O2 (stereo partly drawn) | 93.4%
28 | CC(C)=CCC[C@]1(C)C=Cc2c(O)c3c(c(CC=C(C)C)c2O1)O[C@]12C(=C[C@@H]4C[C@H]1C(C)(C)O[C@@]2(C/C=C(/C)C(=O)O)C4=O)C3=O | 1.06%
29 | CC1=CC(=O)c2c(O)cccc2C1=O | 74.6%
30 | CCC(C)C(=O)OC1CC2(C)C(c3ccoc3)OC(=O)CC23OC2(C)OC34C(OC(=O)C(C)C)C3(O)C(OC(=O)C5(C)OC5C)C5(C)CC3(O)C(C)(C5CC(=O)OC)C14O2 (stereo not drawn) | 91.2%
31 | CN1C2CCC1CC(O)C2 (stereo not drawn) | 109%
32 | C[C@@H]1O[C@@H](O[C@H]2C[C@@H](O)[C@]3(CO)[C@H]4[C@H](O)C[C@]5(C)[C@@H](C6=CC(=O)OC6)CC[C@]5(O)[C@@H]4CC[C@]3(O)C2)[C@H](O)[C@H](O)[C@H]1O | 1.94%
33 | C=C(C)[C@H]1Cc2c(ccc3c2O[C@@H]2COc4cc(OC)c(OC)cc4[C@@H]2C3=O)O1 | 26.4%
34 | CC[C@@]1(O)C[C@H](O[C@H]2C[C@H](N(C)C)[C@H](O)[C@H](C)O2)c2c(cc3c(c2O)C(=O)c2c(O)ccc(O)c2C3=O)[C@H]1C(=O)OC | 0.762%
35 | CC1(C)C2C[C@@H](O)[C@]3(C)C(CC[C@@]4(C)[C@H](c5ccoc5)OC(=O)[C@H]5O[C@]543)[C@@]2(C)[C@@H](O)C[C@H]1O (stereo partly drawn) | 106%
36 | CC(C)(O)[C@@H]1[C@H]2OC(=O)[C@@H]1[C@]1(O)C[C@H]3O[C@]34C(=O)O[C@H]2[C@]14C | 87.8%
37 | CC[C@@]1(O)C[C@H](O)c2c(cc3c(c2O)C(=O)c2c(O)ccc(O)c2C3=O)[C@H]1C(=O)OC | 99.6%
38 | Nc1ncn[nH]1 | 109%
39 | COc1cc([C@@H]2c3cc4c(cc3[C@H](OC(C)=O)[C@H]3COC(=O)[C@@H]23)OCO4)cc(OC)c1OC | 34.9%
40 | O=C1CN=C(c2ccccc2Cl)c2cc([N+](=O)[O-])ccc2N1 | 87%
41 | CC[C@@H](CO)NC(=O)[C@@H]1C=C2c3cccc4[nH]cc(c34)C[C@H]2N(C)C1 | 98%
42 | CCN1C[C@]2(COC)[C@H](O)C[C@H](OC)[C@@]34[C@@H]5C[C@@]6(O)[C@H](OC(=O)c7ccccc7)[C@@H]5[C@@](OC(C)=O)([C@@H]([C@H](OC)[C@H]23)[C@@H]14)[C@@H](O)[C@@H]6OC | 100%
43 | COP(=S)(OC)Oc1ccc(Sc2ccc(OP(=S)(OC)OC)cc2)cc1 | 101%
44 | CC[C@@]1(O)C[C@H](O[C@H]2C[C@H](N(C)C)[C@H](O)[C@H](C)O2)c2c(cc3c(c2O)C(=O)c2c(O)cccc2C3=O)[C@H]1C(=O)OC | 38.5%
45 | CC[C@H]1[C@@H]2C[C@H]3[C@@H]4N(C)c5ccccc5[C@]45C[C@@H]([C@@H]2[C@H]5O)N3[C@@H]1O | 109%
46 | COc1cc([C@@H]2c3cc4c(cc3[C@H](O)[C@H]3COC(=O)[C@@H]23)OCO4)cc(OC)c1OC | 12.3%
47 | Oc1cc(Cl)ccc1Oc1ccc(Cl)cc1Cl | 95.1%
48 | CNC(=O)Oc1ccc2c(c1)[C@]1(C)CCN(C)[C@@H]1N2C | 106%
49 | CC1(C)C(=O)C=C[C@]2(C)[C@H]3CC[C@@]4(C)[C@H](c5ccoc5)OC(=O)[C@H]5O[C@]54[C@]3(C)[C@H](O)C[C@@H]12 | 98.3%
50 | c1cc2c(cc1[C@H]1OC[C@H]3[C@@H]1CO[C@H]3c1ccc3c(c1)OCO3)OCO2 | 84.6%

Row | SMILES | cell viability
51 | CC(=O)CC1CCCCN1 (stereo not drawn) | 102%
52 | CC1=C(O)C(=O)C=C2C1=CC=C1[C@@]2(C)CC[C@@]2(C)[C@@H]3C[C@](C)(C(=O)O)CC[C@]3(C)CC[C@]12C | 30.1%
53 | COc1cc2c(cc1OC)[C@H](C)NCC2 | 94.2%
54 | N[C@@H]1C[C@H]1c1ccccc1.N[C@H]1C[C@@H]1c1ccccc1 | 93.1%
55 | COc1cc([C@@H]2c3cc4c(cc3[C@H](OC(C)=O)[C@H]3COC(=O)[C@H]23)OCO4)cc(OC)c1OC | 6.04%
56 | C=C[C@H]1CN2CC[C@H]1C[C@@H]2[C@@H](O)c1ccnc2ccccc12 | 113%
57 | O=P1(NCCCl)OCCCN1CCCl (stereo not drawn) [Ifosfamide] | 105%
58 | S=C=NCc1ccccc1 | 95.3%
59 | CC(C)C[C@H]1C(=O)N2CCC[C@H]2[C@]2(O)O[C@](NC(=O)[C@@H]3C=C4c5cccc6[nH]c(Br)c(c56)C[C@H]4N(C)C3)(C(C)C)C(=O)N12 | 108%
60 | C[C@H]1O[C@@H](O[C@H]2[C@@H](O)C[C@H](O[C@H]3[C@@H](O)C[C@H](O[C@H]4CC[C@@]5(C)[C@H](CC[C@@H]6[C@@H]5CC[C@]5(C)[C@@H](C7=CC(=O)OC7)[C@@H](O)C[C@]65O)C4)O[C@@H]3C)O[C@@H]2C)C[C@H](O)[C@@H]1O | 3.82%
61 | C[C@]12CCC(=O)C[C@@H]1CC[C@@H]1[C@@H]2CC[C@]2(C)C(=O)CC[C@@H]12 [5alpha-ANDROSTAN-3,17-DIONE] | 101%
62 | CC(=O)O[C@H]1[C@H]2[C@@H](OC(=O)Cc3ccccc3)[C@@H](C)C[C@]2(OC(C)=O)C(=O)/C(C)=C/[C@@H]2[C@H](CC[C@@]13CO3)C2(C)C | 96.8%
63 | COc1cc2c(cc1-c1cc3cc4ccoc4cc3oc1=O)OCO2 | 99.4%
64 | NC(=O)c1ccc(N)nc1 | 88%
65 | O=C1C(Cl)=C(Cl)C(=O)C(Cl)=C1Cl | 114%
66 | CNC(Cc1c[nH]c2ccccc12)C(=O)O (stereo not drawn) | 102%
67 | O=C1NC(=O)C(=O)C(=O)N1 | 100%
68 | CC1=CCCC2C1(C)CCC(C)C2(C)CC/C(C)=C/Cn1c[n+](C)c2c(N)ncnc21 (stereo not drawn) [AGELASINE (stereochemistry of diterpene unknown)] | 109%
69 | O=C(O)COc1cc(Cl)c(Cl)cc1Cl | 98.7%
70 | O=P1(NCCCl)OCCCN1CCCl (stereo not drawn) | 105%
71 | NCC(=O)c1ccccc1 | 130%
72 | CC(C)CCCC1(C)C=Cc2c(O)c3c(c(CCC(C)C)c2O1)OC12C(CC4CC1C(C)(C)OC2(CCC(C)C(=O)O)C4O)C3=O (stereo not drawn) | 106%
73 | C[C@]12CCC(=O)C=C1C=C[C@@H]1[C@@H]2CC[C@@]2(C)[C@H]1CC[C@@]2(O)CCC(=O)O | 111%
